Hit rate of the full screen: of about 360,000 compounds, about 1,500 (0.42%) were called active. Many of the other results were omitted from the sample, so actives are more common in it than they were. Values without a mark were called inactive. Rule as the data show it: active = inhibition above about 8.5%; inactive = the rest.
tested on: HIV-1 gp120 / PG9 antibody interaction; test: binders of HIV-1 gp120 antibody PG9, primary screen, biochemical, TR-FRET (AID 624416); conditions: TR-FRET gp120-PG9 antibody binding; at 6.7 µM; active compounds read high

Q: Which inhibition does the source give for CC[C@H](C)[C@H]1CNC(=O)C(=O)N1CC1CCN(CCc2ccc(OC)c(OC)c2)CC1 here?
A: -1.11%

Q: O=C1COc2ccc(C(=O)COC(=O)c3ccccc3Cl)cc2N1 was tested. Which inhibition did it give?
A: 28.2% (active)

Q: For C=CCOc1cccc(C2C(C(=O)c3ccc(C)o3)=C(O)C(=O)N2CCCn2ccnc2)c1 (configuration not stated), which inhibition is on record?
A: 11.1% (active)

Q: How did the inhibition turn out when CCOc1cc(C2C(C(=O)OC)=CN(C3CCCC3)C=C2C(=O)OC)cc(Br)c1O was run?
A: 62.6% (active)

Q: For O=C(O)CCCCCNc1ncnc2ccc(Br)cc12, which inhibition is on record?
A: 18.3% (active)

Q: C#CCN([C@@H](C)C(=O)OCC)S(=O)(=O)c1ccc(Br)cc1F was tested. Which inhibition did it give?
A: -1.25%

Q: Which inhibition does the source give for CCc1cccc(NC(=O)C2CCCN(S(=O)(=O)c3ccc4[nH]c(=O)ccc4c3)C2)c1 (configuration not stated) here?
A: 0.8%

Q: For Cc1nc2nc(SCC(=O)c3ccccc3)[nH]c2cc1Br, which inhibition is on record?
A: 29.2% (active)

Q: For CSc1nc2c(c(=O)[nH]1)C(c1cccc(Cl)c1Cl)CC(=O)N2 (configuration not stated), which inhibition is on record?
A: -0.61%

Q: How did the inhibition turn out when S=c1ccc2ccccc2[nH]1 was run?
A: 1.87%

Q: Which inhibition does the source give for CC1CCCN(c2cccc3c2S(=O)(=O)N(Cc2ccc(F)cc2)[C@@H](C)[C@H](c2ccccc2)O3)C1 (some centres not stated) here?
A: 0.43%

Q: With CN1C(=O)C(Br)(Br)CC1c1cccnc1 (configuration not stated) as the molecule, how does the inhibition read?
A: -0.49%

Q: With COCCCNc1nc2c(-c3cccc(C)c3)nnn2c2ccc(Cl)cc12 as the molecule, how does the inhibition read?
A: 10.3% (active)

Q: Which inhibition does the source give for NC(=O)c1ncn([C@@H]2O[C@H](C(=O)O)[C@@H](O)[C@H]2O)n1 here?
A: -0.47%

Q: O=C(NCc1ccc(Cl)cc1)c1cc2c(nc3sccn32)s1 was tested. Which inhibition did it give?
A: 28.4% (active)

Q: With Nc1ccn([C@@H]2O[C@H](C(=O)N[C@H]3CCCCNC3=O)[C@@H](O)[C@H]2O)c(=O)n1 as the molecule, how does the inhibition read?
A: -0.25%

Q: Which inhibition does the source give for O=C(NCc1ccccc1)[C@@H]1CCCN1C(=O)[C@H]1CCCN1C(=O)c1cccc(Cl)c1 here?
A: -0.83%

Q: Which inhibition does the source give for COc1ccc(-c2ccccc2C2Cc3nnccc3CN2C(=O)Nc2ccccc2)cc1 (configuration not stated) here?
A: -1.16%

Q: For O=C(Nc1ccccc1F)c1ccccc1-c1ccccc1, which inhibition is on record?
A: -1.32%

Q: Which inhibition does the source give for O=C(NCc1ccc(Cl)cc1)c1cc(=O)nc2sc(-c3ccccc3)nn12 here?
A: -2.19%

Q: COC(=O)C1=C(C)N(Cc2ccccc2C(F)(F)F)C(=NCC2CC2)NC1c1cccc(Cl)c1 (configuration not stated) was tested. Which inhibition did it give?
A: -1.5%

Q: COc1cc(NC(=O)c2ccc(-c3csc(C)n3)cc2)c(OC)cc1Cl was tested. Which inhibition did it give?
A: -0.71%

Q: For Cc1ccc2nc(-c3ccc(CN4CCC(n5cc(-c6ccccc6)[nH]c5=O)CC4)cc3)c(-c3ccccc3)nc2c1, which inhibition is on record?
A: -0.32%

Q: With CSc1ncccc1C(=O)NCc1ccccc1Cl as the molecule, how does the inhibition read?
A: -1.41%

Q: For O=C(CN1CCCCCC1)Nc1ccc(S(=O)(=O)N2CCCCC2)cc1, which inhibition is on record?
A: -1.07%

Q: How did the inhibition turn out when COc1cccc(-c2cc(CNC(=O)[C@@H](Cc3ccccc3)NC(=O)[C@H]3O[C@@H](n4cnc(C(N)=O)n4)[C@H](O)[C@@H]3O)no2)c1 was run?
A: -2.73%

Q: For COc1ccc(CCNC(=O)CSc2nc(C)nc3c2oc2ccccc23)cc1OC, which inhibition is on record?
A: -0.52%

Q: C[C@@H]1CN([C@H](C)CO)C(=O)CCCn2cc(nn2)CO[C@H]1CN(C)C(=O)Nc1ccc(N2CCCCC2)cc1 was tested. Which inhibition did it give?
A: -2.61%

Q: How did the inhibition turn out when CC(C)CCNC(=O)c1cccnc1Sc1ccccc1 was run?
A: -0.45%

Q: With Cc1cc(C)cc(NC(=O)C2CCCN(S(=O)(=O)c3ccc4[nH]c(=O)ccc4c3)C2)c1 (configuration not stated) as the molecule, how does the inhibition read?
A: 11.4% (active)

Q: How did the inhibition turn out when CN1CCc2nc(SC(C(=O)O)c3ccccc3)c(C#N)c(-c3cccs3)c2C1 (configuration not stated) was run?
A: 1.9%

Q: Which inhibition does the source give for O=C(NCc1ccc2c(c1)OCO2)c1c(O)nc2sccn2c1=O here?
A: -1.43%

Q: For O=C(C1=C(O)C(=O)N(Cc2ccccc2)C1c1cccnc1)c1ccco1 (configuration not stated), which inhibition is on record?
A: 7.52%

Q: With O=C(N=C1SC2CS(=O)(=O)CC2N1c1ccccc1)c1ccccc1 (configuration not stated) as the molecule, how does the inhibition read?
A: -0.55%

Q: Cc1nn(C)cc1C(=O)Nc1ccccc1Br was tested. Which inhibition did it give?
A: -1.45%

Q: How did the inhibition turn out when COC(=O)c1ccc(NC(=S)Nc2cccc(C)n2)cc1 was run?
A: 17.4% (active)

Q: How did the inhibition turn out when Cc1cc(NCCc2c[nH]c3ccccc23)ccc1Oc1cccnc1 was run?
A: 0.39%

Q: Cc1cc(C(F)(F)F)nc(SCC(=O)Nc2nccs2)n1 was tested. Which inhibition did it give?
A: 0.14%

Q: With COc1ccccc1Cc1c(-c2ccc(F)cc2)nc2ccc(C)cn12 as the molecule, how does the inhibition read?
A: 1.73%

Q: For CCOC(=O)C1=C(C(=O)OCC)C2N(Cc3ccc(C#N)cc3)c3ccccc3[C@@]23C[C@@H](C(=O)OC)N(S(=O)(=O)c2ccc(F)cc2)C3=N1 (some centres not stated), which inhibition is on record?
A: -0.21%

Q: For COc1cccc(CNC(=O)[C@H]2CCCN2C(=O)[C@H]2CCCN2C(=O)C2CCCCC2)c1, which inhibition is on record?
A: 1.65%

Q: Which inhibition does the source give for C[C@@H]1ON(C)[C@H]2C[C@H]3c4cc(N5CCOCC5)ccc4CCN3C[C@@H]12 here?
A: -1.04%

Q: For O=C1[C@@H](c2ccccc2)[C@@H](c2ccccc2)N1c1ccccc1, which inhibition is on record?
A: -1.27%

Q: How did the inhibition turn out when COC(=O)c1cc2c(c3c4ccccc4n(S(=O)(=O)c4cccc(C)c4)c13)C(=O)N(Cc1ccccc1)C2 was run?
A: 0.57%

Q: CCc1ccc(C(=O)CSc2nnc(C)c(=O)[nH]2)cc1 was tested. Which inhibition did it give?
A: -0.93%

Q: COc1cccc(CNC(=O)[C@H]2CCCN2C(=O)[C@H]2CCCN2C(=O)c2ccc(F)cc2)c1 was tested. Which inhibition did it give?
A: -1.74%

Q: CC(=O)C1=C(C)N(Cc2ccccc2)C(=S)NC1c1cccc(Br)c1 (configuration not stated) was tested. Which inhibition did it give?
A: -1.42%

Q: For Cc1nc2cc(NC(=O)CSc3nc4c(C)cccc4cc3C#N)ccc2s1, which inhibition is on record?
A: 16% (active)

Q: Which inhibition does the source give for COC(=O)[C@]12C[C@H](CC(=O)N3CCN(C(=O)C4CC4)CC3)C(=O)N(Cc3ccc4c(c3)OCO4)C1=C[C@H](C(C)(C)C)O[C@@H]2C here?
A: -1.36%

Q: Which inhibition does the source give for O=C1C(=O)N(CCN2CCOCC2)C(c2cccc(Cl)c2)/C1=C(/O)c1ccc2c(c1)OCO2 (configuration not stated) here?
A: 30.6% (active)

Q: CCOC(=O)c1cccc(NC(=O)CCn2nnc3ccccc32)c1 was tested. Which inhibition did it give?
A: 1.35%

Q: For CC(OC(=O)c1ccc(-n2cnnn2)cc1)C(=O)NCc1ccccc1 (configuration not stated), which inhibition is on record?
A: 1.87%

Q: How did the inhibition turn out when COc1ccc(C2=CN(Cc3ccccc3)C(c3ccc(OC)cc3)CC2=O)cc1 (configuration not stated) was run?
A: 4.38%

Q: With CCCC(=O)Nc1cc(OCC)c(NC(=O)NC2CCCCC2)cc1OCC as the molecule, how does the inhibition read?
A: -1.64%

Q: Cc1csc(SCC(=O)Nc2ccc(C)c(S(=O)(=O)N(C)C)c2)n1 was tested. Which inhibition did it give?
A: -0.14%

Q: Which inhibition does the source give for COC(=O)C1=C(C)N(Cc2ccccc2C(F)(F)F)C(=NCc2ccc(C(F)(F)F)cc2)NC1c1ccc(F)cc1 (configuration not stated) here?
A: -2.66%

Q: How did the inhibition turn out when Cc1ccc(F)c(NC(=O)CCOc2ccccc2C)c1 was run?
A: -0.27%

Q: With O=C(NCCc1ccccn1)c1cc(C(=O)C2CCCCC2)c[nH]1 as the molecule, how does the inhibition read?
A: 10.2% (active)

Q: Which inhibition does the source give for COCc1cc(C)nc(SCC(=O)Nc2cccc(C)c2)c1C#N here?
A: -0.32%

Q: O=C1COc2ccc(C(=O)COC(=O)c3cccnc3Cl)cc2N1 was tested. Which inhibition did it give?
A: -1.31%

Q: Which inhibition does the source give for COc1ccc(C2/C(=C(/O)c3ccc4c(c3)CC(C)O4)C(=O)C(=O)N2Cc2ccncc2)cc1 (configuration not stated) here?
A: 2.5%

Q: With Cc1nnc(SCC(=O)NCc2cccs2)[nH]c1=O as the molecule, how does the inhibition read?
A: 1.17%

Q: For CC(C)C[C@H](NC(=O)CC1CCCC1)C(=O)N1CCC[C@H]1C(=O)NCc1ccccc1, which inhibition is on record?
A: -0.84%

Q: How did the inhibition turn out when COc1ccc(SSc2ccc(OC)cc2C(=O)O)c(C(=O)O)c1 was run?
A: -0.62%

Q: For COC(=O)[C@]12C[C@H](CC(=O)NCc3cccc(C(F)(F)F)c3)C(=O)N(Cc3ccc4c(c3)OCO4)C1=C[C@H](COCc1ccccc1)O[C@@H]2C, which inhibition is on record?
A: -1.16%

Q: CC(=NNC(N)=O)c1ccc(Cl)c(-n2cccc2)c1 was tested. Which inhibition did it give?
A: 0.53%

Q: With COc1cc(OC)cc(C(=O)NCCSCc2ccc(Cl)cc2)c1 as the molecule, how does the inhibition read?
A: -1.65%

Q: With CCn1c(SCC(=O)Nc2cc(C)ccc2C)nnc1-c1cnccn1 as the molecule, how does the inhibition read?
A: 1.97%

Q: With C=CCn1c(=NC(=O)c2cccs2)sc2cc(NC(C)=O)ccc21 as the molecule, how does the inhibition read?
A: 10.5% (active)

Q: How did the inhibition turn out when CC(=O)c1cc(C#N)c(SCC(=O)Nc2nccs2)nc1C was run?
A: 15.3% (active)

Q: With Nc1ncnc2c1ncn2C1OC(CO)CC1O (configuration not stated) as the molecule, how does the inhibition read?
A: -0.46%

Q: C[C@H](O)[C@@H]1CN2CCc3ccc(-c4ccc5c(c4)OCO5)cc3[C@@H]2C[C@@H]1N(C)C(=O)C1CCCCC1 was tested. Which inhibition did it give?
A: 2.47%

Q: Which inhibition does the source give for Cc1c(-c2ccccc2)nc(N)c(C#N)c1-c1cccs1 here?
A: 12.2% (active)

Q: Which inhibition does the source give for Cc1cc2c(nc1C)CCCN2C here?
A: -1.95%

Q: Which inhibition does the source give for FC(F)(F)c1nc(-c2ccccc2)ncc1-c1nnnn1-c1ccccc1 here?
A: -0.69%

Q: Which inhibition does the source give for CC(C)CNc1cccc2c1S(=O)(=O)N[C@H](CC(C)C)CO2 here?
A: -0.01%

Q: How did the inhibition turn out when COc1ccc(S(=O)(=O)N2CCC(C(=O)N3CCCC3)CC2)cc1C was run?
A: -0.08%

Q: How did the inhibition turn out when O=C(COC(=O)c1cccc(Cl)c1)Nc1ccc2[nH]c(=O)[nH]c2c1 was run?
A: 0.75%

Q: Nc1[nH]c(C(=O)c2ccc(Br)cc2)c(-c2ccc3c(c2)OCO3)c1C(=O)NCCc1c[nH]c2ccccc12 was tested. Which inhibition did it give?
A: 0.87%

Q: CC(C)OCCCNC(=O)c1cc(Sc2ccc(F)cc2)nc2ccccc12 was tested. Which inhibition did it give?
A: 17.2% (active)

Q: How did the inhibition turn out when COc1ccc(CCNC(=O)C2CCN(c3nn4c(=O)cc(C)nc4s3)CC2)cc1OC was run?
A: 2.38%

Q: With COc1cccc(-n2c(SCC(=O)NC3CCCCC3)nc3n[nH]c(C)c3c2=N)c1 as the molecule, how does the inhibition read?
A: 0.99%
